NadD block = inhibitors of S. aureus NadD, primary screen, biochemical, colorimetric, uHTS; purified NadD enzyme, colorimetric absorbance read-out; inhibition, % at 20 µM; actives 0.78% (n = 360,000); in the data active = inhibition above about 26%
aDG glyco up = activators of alpha-DG glycosylation, primary screen, uHTS, Pro5-aDG cells, AlphaScreen; activation, % at 10 µM; AID 624168, 2012; actives 0.22% (n = 360,000); alpha-DG glycosylation AlphaScreen (IIH6); 0% Pro5, 100% B10-LARGE cell signal;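 active = activation of at least 8% versus controls, or a plate z-score of at least 8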;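 also: Pro5 are CHO cells carrying HIG-tagged alpha-DG that lacks glycosylation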
MPTP block = mitochondrial permeability transition pore inhibitors, primary screen, biochemical, isolated mouse mitochondria, absorbance. actives 1.4% (n = 360,000). Ca2+ swelling absorbance, 30 min. AID 602449, 2012. inhibition, % at 10 µM;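 active = inhibition of 50% or more, scaled per plate between neutral and stimulator controls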
TAG inh = inhibitors of triacylglycerol accumulation, primary screen, cell-based, uHTS, fluorescence, H9c2; H9c2 cells, Nile Red lipid (TAG) fluorescence; cells loaded with 200 µM oleic acid; inhibition, % at 12.5 µM; actives 0.66% (n = 230,000);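 active = pattern-corrected inhibition of lipid staining of at least 50% with the nuclear-stain viability signal not falling by more than 50%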
Numbers stand for hits; – = inactive; · = no result given. Hits are enriched below; roughly 2.7% of the tested compounds scored in any of these assays.

SMILES	NadD block	aDG glyco up	MPTP block	TAG inh
O=C1C=C(N(CCO)Cc2ccccc2)c2ccccc2C1=O	–	14	–	–
CN1CCN(C2=C(Cl)C(=O)c3ccccc3C2=O)CC1	–	–	–	58.5
O=C(O)CSc1cc(NS(=O)(=O)c2cccc([N+](=O)[O-])c2)c2ccccc2c1O	–	2.6	–	–
Cc1cccc(C)c1-c1ccc(CN2C(CC(C)C)C(=O)N(Cc3cn(CC4CCCCC4)nn3)CCS2(=O)=O)cc1 (configuration not stated)	–	–	–	–
O=C1CSC(=S)N1N=Cc1c(O)ccc2ccccc12	33.7	–	–	–
O=C(O)c1ccc(N/N=C/c2ccc(-c3ccc(Cl)cc3Cl)o2)cc1	–	–	–	52.8
CC1=CC(=O)c2ccccc2C1=O	–	–	–	–
CN(C)c1ccc(C=c2c3cc([N+](=O)[O-])ccc3n3c2cc(-c2ccccc2)[n+]3C)cc1	48.1	–	–	–
O=C(NC(c1ccccc1)C(Cl)Cl)c1ccccc1 (configuration not stated)	–	–	–	·
O=C1C(=O)c2ccccc2C(O)=C1CCCCl	–	3.8	–	–
Clc1ccccc1CSc1cnnc2ccccc12	–	–	–	–
CN1/C(=C\C=N\O)C(C)(C)c2ccccc21	–	–	–	·
Cn1c(CNC(=O)c2ccc3c(c2)OCO3)nnc1SCC(=O)Nc1ccc(F)cc1	–	–	–	·
c1ccc(/N=C2\N=C(Nc3ccccn3)c3ccccc32)nc1	–	–	–	51
Oc1c(C(c2ccccc2Cl)N2CCCC2)ccc2cccnc12 (configuration not stated)	–	–	–	62.4
Cc1cc(C)n(-c2ccc(NC(=O)C3CCCCN3C(=O)c3sccc3C)cc2)n1 (configuration not stated)	–	–	–	·
NC(=O)c1sc2nc3c(c(-c4ccco4)c2c1N)CCC3	–	–	–	·
Cc1ccc(S(=O)(=O)Oc2ccc(/C=C3\C(=N)N4N=C(S(C)(=O)=O)SC4=NC3=O)cc2)cc1	34.1	–	–	·
O=C(O)CN1C(=O)/C(=C\c2ccccc2OCc2ccc(Cl)cc2)SC1=S	–	–	–	·
O=C(Nc1c(C(=O)N2CCOCC2)oc2ccccc12)c1ccccc1Cl	–	–	–	·
O=C(Nc1cccc2c1[nH]c(=O)c1ccccc12)C(F)(F)F	–	–	–	–
COc1cccc(-c2cccc(-c3nc(C(=O)Nc4ccc(-c5ccccc5)cc4)cc4c3[C@H](CCO)N(S(=O)C(C)(C)C)C4)c2)c1 (some centres not stated)	35	–	–	·
CCCCCC[N+](C)(C)CC/C=C1/c2ccccc2Sc2ccc(Cl)cc21	–	–	–	56
CCC(=O)c1ccc(OCC(=O)N2CCN(c3ncccn3)CC2)cc1	–	–	–	–
COc1ccc(CC(=O)NNC2=Nc3cccc4cccc2c34)cc1OC	–	–	–	–
SMILES	NadD block	aDG glyco up	MPTP block	TAG inh
C[C@H](CO)N1C[C@H](C)[C@@H](CN(C)S(=O)(=O)c2cccs2)Oc2c(NC(=O)NC3CCCCC3)cccc2C1=O	–	–	–	–
COc1ccc(NS(=O)(=O)c2ccc3c(c2)[C@H]2C=CC[C@H]2[C@@H](c2ccc(C(=O)O)cc2)N3)cc1	30	–	–	·
COc1cc(/C=N/NC(=O)Cc2cccs2)c([N+](=O)[O-])cc1OC	–	–	–	·
Cc1ccc(C(=O)Nc2nnc(CC(=O)N/N=C/c3ccc(O)c(O)c3)s2)cc1	36.6	–	–	·
O=C(N/N=C1\CC2CC=CC12)c1ccc(COc2ccccc2)cc1 (configuration not stated)	–	–	–	·
C#CCOCCOCCOCCNc1nc(N2CCN(C(=O)CCCCCCCCCCNC(=O)Cn3cc(C[C@@H](C)O)nn3)CC2)nc(N2CCN(C(=O)CCCCCCCCCCNC(=O)[C@H](CCCN=C(N)N)n3cc(C[C@@H](C)CC)nn3)CC2)n1	38.1	–	–	–
CSc1nccc(-c2sc(SC)c(C#N)c2-c2ccccc2)n1	–	–	–	–
CSc1cccc(-n2cc(-c3ccc4c(c3)OCO4)[nH]c2=O)c1	38.6	–	–	–
Cc1c(Cl)cccc1NS(=O)(=O)c1ccc2c(c1)C1C=CCC1C(c1ccc(C(=O)O)cc1)N2 (configuration not stated)	34	–	–	–
N=C1/C(=C\c2ccc(OC(=O)c3ccccc3Cl)cc2)C(=O)N=C2SC(N3CCOCC3)=NN12	47.7	–	–	·
CCN1CCN(C(=O)c2cc(COc3ccc4ncccc4c3)on2)CC1	–	–	–	–
CCOC(=O)N1CCN(S(=O)(=O)c2ccc(C(=O)NNc3nc4cc(C)cc(C)c4s3)cc2)CC1	38.9	–	–	–
O=C(N/N=C/c1cc([N+](=O)[O-])ccc1O)c1ccc(COc2ccc3c(c2)CCC3)o1	52	–	–	–
COc1ccc(CCNC(=O)C(NC(=O)OCc2ccccc2)C(C)C)cc1OC (configuration not stated)	–	–	–	–
CC(=O)O[C@H]1C(=O)[C@@]2(C)[C@H]([C@H](OC(=O)c3ccccc3)[C@]3(O)C[C@H](OC(=O)[C@H](O)[C@@H](NC(=O)c4ccccc4)c4ccccc4)C(C)=C1C3(C)C)[C@]1(OC(C)=O)CO[C@@H]1C[C@@H]2O	–	–	–	56.0
COc1ccc(Nc2oc(-c3ccc(OC)cc3)nc2C#N)cc1	–	–	–	–
COc1ccc(NC(=O)C(=O)N/N=C/c2cc(C)n(-c3cccc(Cl)c3Cl)c2C)c(OC)c1	36	–	–	·
Cc1cccc(-c2oc3ccc(-c4ccc5c(c4)OCO5)cc3c2/C=C/c2ccc(N)cc2)c1	–	8.1	–	–
Cc1cc(-c2csc(NC(=O)c3ccc(=O)[nH]c3)n2)c(C)n1Cc1ccco1	67.1	–	–	–
CCOC(=O)c1ccc(NC(=O)c2nc[nH]c2C(=O)NCCNC(=O)c2[nH]cnc2C(=O)Nc2ccc(C(=O)OCC)cc2)cc1	–	–	–	135
CCOC(=O)C1(C)CCCN(C(=O)c2ccc(C#N)cc2)C1 (configuration not stated)	–	–	–	–
N#Cc1cc2nc(O)c(O)nc2cc1[N+](=O)[O-]	–	–	–	–
Nc1nnc(CC(=O)N/N=C/c2cccc([N+](=O)[O-])c2)s1	–	–	–	–
O=C(Nc1ccc(F)c(Cl)c1)c1cc(C2CCCCN2C(=O)c2ccccc2)on1 (configuration not stated)	–	–	–	–
O=C(CN1C(=O)NC2(CCCC2)C1=O)N1CCN(c2ccccc2O)CC1	–	–	–	–
Cc1ccnc(NCc2cc(Cl)cc(Cl)c2O)c1	–	–	–	–
O=C(N/N=C/c1cc(Br)cc([N+](=O)[O-])c1O)c1ccc(NC(=O)c2ccc(F)cc2)cc1	53.9	–	–	·
COc1ccc(O)c(/C=N/NC(=O)c2ccc(CSc3nc(C)cc(C)n3)cc2)c1	33.9	–	–	–
O=c1c2c3nc4ccccc4nc3n(-c3ccc4c(c3)OCCO4)c2ncn1C1CCCC1	–	–	–	64.1
CCN(CC(=O)N1CCOCC1)S(=O)(=O)c1cc(Cl)ccc1Cl	–	–	–	–
